Source: PubChem BioAssay (Tox21)
Results filed as inconclusive are left out. Unmarked numbers belong to inactive results. The call rests on the fitted dose curve; in most records, active means well fitted activation curve with a large enough effect in the signal ratio in the repeat runs (not every such curve was filed as active); inconclusive means weak or mixed curves, or effect the other way; inactive means flat fitted curve, though single readings scatter; the % refers to the signal ratio.

target: Estrogen receptor beta (Homo sapiens) (UniProt Q92731); experiment: qHTS assay to identify small molecule agonists of the estrogen receptor beta (ER-beta) signaling pathway (AID 1259377); conditions: ER-beta-UAS-bla HEK293T, beta-lactamase FRET ratio, 16 h; series mostly up to 92.4 µM; activation: at the top concentration
Text: U.S. Tox21 Program National Center for Advancing Translational Sciences [NCATS] NIH Chemical Genomics Center [NCGC] U.S. Environmental Protection Agency [EPA] National Institutes of Environmental Health Sciences [NIEHS] National Toxicology Program [NTP] U.S. Food and Drug Administration [FDA] Tox21 Assay Overview: Estrogen receptor (ER), a nuclear hormone receptor, plays an important role in development, metabolic homeostasis and reproduction. Two subtypes of ER, ER-alpha and ER-beta, have similar expression patterns with some uniqueness in both types. Endocrine disrupting chemicals (EDCs) and their interactions with steroid hormone receptors like ER causes disruption of normal endocrine function. To identify the compounds that activate ER signaling, an ER beta-UAS-bla GripTite cell line (Life technologies, Madison, WI, USA) containing a beta-lactamase reporter gene under the control of an Upstream Activator Sequence (UAS) was used to screen Tox21 10K compound library.
Tox21 Assay Protocol Summary: ER-beta-UAS-bla HEK293T cells were dispensed at 2,000 cells/5 uL of assay medium containing 2% charcoal stripped FBS per well into black wall/clear-bottom 1536-well plates using a Multidrop Combi (ThermoFisher Scientific, Waltham, MA) dispenser. After the assay plates were incubated at a 37C and 5% CO2 for 6 hr, 23 nL of compounds dissolved in DMSO, positive controls or DMSO only was transferred to the assay plate by a Pintool station (Kalypsys, San Diego, CA). The plates were incubated at 37C and 5% CO2 for 16 hr. Then 1 uL of LiveBLAzerTM B/G FRET substrate was added using a BioRAPTR FRD (Flying Reagent Dispenser, Aurora Discovery, San Diego, CA). After the plates were incubated at room temperature for 2 hours, fluorescence intensity was measured by an Envision plate reader (PerkinElmer, Shelton, CT).
On the % scale 0 is the no-effect control and ±100 the full control effect.

Estrogen receptor beta (Homo sapiens), sequence (Q92731 whole entry, looked up): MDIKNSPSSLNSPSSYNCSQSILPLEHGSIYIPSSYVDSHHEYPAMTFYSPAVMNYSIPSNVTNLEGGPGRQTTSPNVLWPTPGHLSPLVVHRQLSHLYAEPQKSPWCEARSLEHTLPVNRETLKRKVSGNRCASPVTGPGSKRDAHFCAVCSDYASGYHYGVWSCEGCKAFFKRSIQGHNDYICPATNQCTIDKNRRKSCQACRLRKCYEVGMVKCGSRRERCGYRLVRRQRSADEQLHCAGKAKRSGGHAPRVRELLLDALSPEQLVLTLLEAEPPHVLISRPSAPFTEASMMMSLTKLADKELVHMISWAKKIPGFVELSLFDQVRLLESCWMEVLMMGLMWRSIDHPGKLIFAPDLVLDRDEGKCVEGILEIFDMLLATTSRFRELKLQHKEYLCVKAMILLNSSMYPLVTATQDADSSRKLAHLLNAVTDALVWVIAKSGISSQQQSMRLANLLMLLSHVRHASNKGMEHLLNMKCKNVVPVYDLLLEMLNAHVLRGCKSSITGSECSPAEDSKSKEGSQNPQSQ

| SMILES | activation |
| --- | --- |
| CCOc1cc(OCC)c(C(=O)CCC(=O)O)cc1OCC | 2.24% [at 42.5 µM] |
| COCCOCCOCCOCCOC | -2.64% |
| CC(=O)N(O)CCCCCNC(=O)CCC(=O)N(O)CCCCCNC(=O)CCC(=O)N(O)CCCCCN | -4.94% [at 42.5 µM] |
| Cc1ccc(C)o1 | 7.04% |
| CC(C)(C)C(=O)OCOP(=O)(COCCn1cnc2c(N)ncnc21)OCOC(=O)C(C)(C)C | -2.35% [at 42.5 µM] |
| C#CCOC(=O)[C@@H](C)Oc1ccc(Oc2ncc(Cl)cc2F)cc1 | -1.62% |
| O=C1[C@H](CC[C@H](O)c2ccc(F)cc2)[C@@H](c2ccc(O)cc2)N1c1ccc(F)cc1 | -0.523% [at 42.5 µM] |
| CCCCOC(=O)/C=C\C(=O)OCCCC | -2.11% |
| CC(CN)CCCN (stereo not given) | 0.697% |
| Cc1cccc(C(C)(C)C)c1O | -1.68% |
| Cc1ccc(C(C)c2ccc(C)c(C)c2)cc1C | -0.886% |
| CC(=O)O[C@@H]1C(=O)O[C@@H]2[C@H]1OC(=O)[C@@H]2OC(C)=O | -0.777% [at 42.5 µM] |
| CC/C(=C\C(=N/O)C(N)=O)C(C)[N+](=O)[O-] (stereo not given) | -1.02% |
| Cn1c(NCCN(CCO)CCCc2ccc([N+](=O)[O-])cc2)cc(=O)n(C)c1=O | 3.11% [at 42.5 µM] |
| CC[C@H](C)[C@@H](C(=O)O)n1sc2ccccc2c1=O | -0.489% |
| CC1CCc2cc(F)cc3c(=O)c(C(=O)O)cn1c23 (stereo not given) | 4.89% [at 42.5 µM] |
| Cc1ccc(C(N)=O)cc1N | 6.04% |
| O=C(CCN1CCN2CCCC2C1)N1c2ccccc2Sc2ccc(Cl)cc21 (stereo not given) | -2.5% [at 19 µM] |
| CCOC(=O)CC(=O)c1cc(F)c(Cl)nc1Cl | -0.68% |
| CC(C)(C)c1ccc(S)cc1 | 1.36% |

| SMILES | activation |
| --- | --- |
| Cc1nc2ccccc2n1Cc1ccc(Cl)cc1 | -6.27% [at 42.5 µM] |
| CCCCOc1ccc(CC(=O)NO)cc1 | -7.64% [at 42.5 µM] |
| CCCCCCCCC(CO)CCCCCC (stereo not given) | -0.0279% |
| O=C(O)/C=C/c1cnc[nH]1 | 4.34% |
| O=C(O)COC(=O)Cc1ccccc1Nc1c(Cl)cccc1Cl | -5.29% [at 42.5 µM] |
| Cc1ncsc1CCO | -0.137% |
| CCCCCCCCCCCCCCC1CO1 (stereo not given) | 0.78% |
| Cc1occc1S | 3.66% |
| C[C@H](CCC(=O)O)[C@H]1CC[C@H]2[C@@H]3[C@H](O)C[C@@H]4C[C@H](O)CC[C@]4(C)[C@H]3CC[C@]12C | -0.263% |
| Cc1cc(CC(=O)O)c(C)n1-c1ccc(Cl)cc1 | -6.12% [at 42.5 µM] |
| CCCCCCc1ccc(N)cc1 | -3.78% |
| CC[C@]12CCCN3CCc4c(n(c5ccccc45)C(=O)C1)[C@@H]32 | -1.98% [at 42.5 µM] |
| CNS(=O)(=O)Cc1ccc2[nH]cc(CCN(C)C)c2c1 | 0.967% [at 42.5 µM] |
| O=C(O)c1cn(C2CC2)c2cc(Cl)c(F)cc2c1=O | -0.295% [at 42.5 µM] |
| CC(=O)N(CC(=O)N(C)C)c1ccccc1 | 11.1% [at 42.5 µM] |
| CC(C)(C)c1cc(O)c(C(C)(C)C)cc1O | -0.824% |
| OC(CCN1CCCCC1)(c1ccccc1)C1CCCCC1 (stereo not given) | -1.71% [at 42.5 µM] |
| CCOC(=O)C1=C(C)NC(C)=C(C(=O)OC)C1c1cccc([N+](=O)[O-])c1 (stereo not given) | -0.641% [at 42.5 µM] |
| c1ccc(CNCc2ccccc2)cc1 | -0.835% |
| CCCCOCCOCCOCCOCCO | 1.8% |
